In the library only some 4.8% were active in any assay of this set; here they are far more common.
DAX1 inh-1: DAX1 (NR0B1) inhibitors on StAR promoter, primary screen, cell-based, luminescence, SF-1 (NR5A1), full-length DAX-1 | inhibition, % at 6.8 µM | AID 652010, 2013 | hit rate 1.1% among 370,000 | HEK293T StAR-luciferase reporter, SF-1/DAX-1 repression relief;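 active = inhibition above the mean over all tested compounds plus 3 SD, cut at about 3.6% in these data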;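 also: 0% = DAX-1 cells with DMSO and 100% = cells lacking DAX-1 with DMSO; higher inhibition means more luminescence from relief of DAX-1 repression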
hcDAF-12 act: H. contortus DAF-12 nuclear receptor activators, primary screen, cell-based, luminescence, HEK293, lit1-tk-luc reporter; hit rate 1.4% among 370,000; activation, % at 6.8 µM; HEK293 hcDAF-12 lit1-tk-luc reporter; 0% DMSO, 100% Δ7-dafachronic acid;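 active = activation above the mean of all tested compounds plus 3 SD, cut at about 5.5% in these data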;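 also: 100% = response to 3 µM Δ7-dafachronic acid high control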
ssDAF-12 act: S. stercoralis DAF-12 nuclear receptor activators, primary screen, cell-based, luminescence, HEK293, GRIP1 co-expression, lit1-tk-luc. activation, % at 6.8 µM. HEK293 ssDAF-12/GRIP1 lit1-tk-luc reporter; % of 3 µM dafachronic acid response. hit rate 1% among 370,000. Nuclear hormone receptor DAF-12 (Strongyloides stercoralis);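 active = activation above the mean over all tested compounds plus 3 SD, cut at about 0.9% in these data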;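 also: 0% = DMSO-only wells and 100% = 3 µM delta7-dafachronic acid wells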
DAX1 inh-2: DAX1 (NR0B1) inhibitors, primary screen, cell-based, HEK293, Gal4-DAX1, luciferase luminescence; Nuclear receptor subfamily 0 group B member 1 (Homo sapiens), P51843; hit rate 0.99% among 340,000; AID 504766, 2011; inhibition, % at 6.75 µM; HEK293 Gal4-DAX1 luciferase reporter;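 active = inhibition above the mean over all tested compounds plus 3 SD, cut at about 4.2% in these data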;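 also: 0% = DAX1-transfected cells with DMSO and 100% = empty-vector control cells with DMSO; inhibition shows as a rise in luminescence from relieved DAX1 repression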
Target sequence (P51843 207-470 limits assumed): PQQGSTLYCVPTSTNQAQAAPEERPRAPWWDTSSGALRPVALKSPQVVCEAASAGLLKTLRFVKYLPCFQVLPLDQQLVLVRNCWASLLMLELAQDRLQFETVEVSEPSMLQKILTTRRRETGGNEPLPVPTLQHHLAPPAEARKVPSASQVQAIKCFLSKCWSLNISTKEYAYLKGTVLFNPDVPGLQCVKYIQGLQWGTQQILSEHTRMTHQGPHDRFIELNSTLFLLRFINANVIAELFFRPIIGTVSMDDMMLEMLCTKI
SMARCA2 activ: SMARCA2 (BRM) function activators, primary screen, cell-based, luminescence, high throughput. activation, % at 9.1 µM. hit rate 1% among 370,000. MG213 cells, MMTV-luciferase reporter, dexamethasone, overnight; in the data active = activation above about 7.8%;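 also: 0% = vehicle wells and 100% = reference activator wells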
hgDAF-12 ag: H. glycines DAF-12 receptor agonists, primary screen, cell-based, luminescence, HEK293, GAL4 fusion, UAS-luciferase; Nuclear hormone receptor DAF-12 (Heterodera glycines), GAL4 fusion; HEK293 GAL4-hgDAF12 UAS-luciferase reporter, agonist luminescence; normalized to butyrate control; activation, % at 6.8 µM; hit rate 1.8% among 370,000; AID 687014, 2013;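 active = activation above a cutoff set at the mean of all screened compounds plus 3 SD, cut at about 10% in these data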;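 also: 0% = DMSO wells and 100% = sodium butyrate wells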
Active calls of the source: *.

What do the screens show for `Cc1cccc(C2=NN(c3ccccc3)[C@@H](C(=O)N3CCOC3=O)[C@@H]2c2ccccc2)c1`?
DAX1 inh-1: 3.7*; hcDAF-12 act: 0.8; ssDAF-12 act: -0.1; DAX1 inh-2: 0.4; SMARCA2 activ: -5.9; hgDAF-12 ag: 0.9

What do the screens show for `CN(C)/C=N/c1cnc(C(=O)c2ccc(Cl)cc2)n1C`?
DAX1 inh-1: 2.9; hcDAF-12 act: 6.4*; ssDAF-12 act: 0.2; DAX1 inh-2: 3.0; SMARCA2 activ: 1.0; hgDAF-12 ag: 12.3*

How did O=C(CSc1nc2nc(-c3cccs3)cc(C(F)(F)F)c2c(=O)[nH]1)C(F)(F)F do in these assays?
DAX1 inh-1: 1.0; hcDAF-12 act: 1.2; ssDAF-12 act: -1.7; DAX1 inh-2: 1.9; SMARCA2 activ: 0.4; hgDAF-12 ag: 13.0*

What do the screens show for `CC1CCCCC1=NNC(=O)c1ccccc1` (stereo not given)?
DAX1 inh-1: 4.1*; hcDAF-12 act: 2.1; ssDAF-12 act: 0.3; DAX1 inh-2: 5.9*; SMARCA2 activ: 1.4; hgDAF-12 ag: 10.2

How did CN(C)S(=O)(=O)c1ccc(S(=O)(=O)N2CCN(CCC#N)CC2)cc1 do in these assays?
DAX1 inh-1: -0.3; hcDAF-12 act: -0.8; ssDAF-12 act: -1.3; DAX1 inh-2: 6.2*; SMARCA2 activ: -0.2; hgDAF-12 ag: -0.8

What do the screens show for `COc1cc(C)ccc1OCC(=O)NC1CCCCCC1`?
DAX1 inh-1: 4.3*; hcDAF-12 act: -0.4; ssDAF-12 act: -0.7; DAX1 inh-2: 0.9; SMARCA2 activ: 6.6; hgDAF-12 ag: 8.1

How did Cc1cc(C)n(-c2nc3ccccc3[nH]c2=O)n1 do in these assays?
DAX1 inh-1: -0.4; hcDAF-12 act: -1.0; ssDAF-12 act: -0.9; DAX1 inh-2: 4.3*; SMARCA2 activ: 0.1; hgDAF-12 ag: 2.5

Results for C[C@H]1CCC/C=C/C(=O)c2c(cc(O)c(Cl)c2O)CC(=O)O1 ?
DAX1 inh-1: -3.2; hcDAF-12 act: 0.9; ssDAF-12 act: -1.2; SMARCA2 activ: -1.2; hgDAF-12 ag: -8.7

How did Cc1nc2ccccc2c2oc(C(=O)NCCCN3CCCC3=O)cc12 do in these assays?
DAX1 inh-1: -0.9; hcDAF-12 act: -1.0; ssDAF-12 act: 0.1; DAX1 inh-2: 1.4; SMARCA2 activ: -1.6; hgDAF-12 ag: -2.2

What do the screens show for `Cc1nc2c(Cl)cccc2c2c1CC(CBr)O2` (stereo not given)?
DAX1 inh-1: -0.2; hcDAF-12 act: -2.1; ssDAF-12 act: -1.8; DAX1 inh-2: -0.9; SMARCA2 activ: -2.3; hgDAF-12 ag: -1.2

Results for CN(C)CCNc1ccc(-c2nn(C)c(=O)c3ccccc23)cc1[N+](=O)[O-] ?
DAX1 inh-1: 0.6; hcDAF-12 act: -0.8; ssDAF-12 act: -1.2; DAX1 inh-2: -0.5; SMARCA2 activ: -1.4; hgDAF-12 ag: -0.7

Results for C[C@@H]1ON(C)[C@H]2C[C@H]3c4cc(Br)ccc4CCN3C[C@@H]12 ?
DAX1 inh-1: 0.7; hcDAF-12 act: -0.5; ssDAF-12 act: -1.3; SMARCA2 activ: -5.0; hgDAF-12 ag: -3.0

What do the screens show for `COc1ccc(C(=O)NCC(=O)c2ccccc2)cc1`?
DAX1 inh-1: 1.6; hcDAF-12 act: 1.2; ssDAF-12 act: -0.2; DAX1 inh-2: 1.4; SMARCA2 activ: 2.2; hgDAF-12 ag: 12.4*

What do the screens show for `COC(CNC(=O)C1CCCN(S(=O)(=O)c2ccc3c(c2)oc(=O)n3C)C1)OC` (stereo not given)?
DAX1 inh-1: 0.2; hcDAF-12 act: -0.9; ssDAF-12 act: -1.5; DAX1 inh-2: 0.0; SMARCA2 activ: -0.2; hgDAF-12 ag: 0.0

Results for CCOC(=O)C(C)On1c(-c2ccccc2)nc2ccc([N+](=O)[O-])cc21 (stereo not given) ?
DAX1 inh-1: 1.2; hcDAF-12 act: 0.5; ssDAF-12 act: -0.6; DAX1 inh-2: 3.6; SMARCA2 activ: 5.8; hgDAF-12 ag: 11.5*

What do the screens show for `COC(=O)[C@]12C[C@H](CC(=O)NCCCN3CCCC3=O)C(=O)N(Cc3cccc4ccccc34)C1=C[C@H](C(C)C)O[C@@H]2C1CC1`?
DAX1 inh-1: -0.3; hcDAF-12 act: -1.0; ssDAF-12 act: -1.2; SMARCA2 activ: -1.2; hgDAF-12 ag: 5.0

What do the screens show for `CC1CCN(c2oc(-c3ccc(F)cc3)nc2C#N)CC1`?
DAX1 inh-1: 0.2; hcDAF-12 act: -2.1; ssDAF-12 act: -1.0; DAX1 inh-2: 0.1; SMARCA2 activ: 7.8*; hgDAF-12 ag: 3.9

How did O=C(CSc1cc(Cl)ccc1Cl)NC1CCCC1 do in these assays?
DAX1 inh-1: -0.3; hcDAF-12 act: -0.9; ssDAF-12 act: -0.2; DAX1 inh-2: 5.4*; SMARCA2 activ: -3.4; hgDAF-12 ag: 1.4

What do the screens show for `CC(C)C[C@@H](CCCc1ccccc1)CCC(=O)N(c1ccccc1)c1ccccc1`?
DAX1 inh-1: -0.7; hcDAF-12 act: -2.1; ssDAF-12 act: -1.7; SMARCA2 activ: -4.0; hgDAF-12 ag: -2.5

How did O=C(NCCCc1ccccc1)c1ccccc1 do in these assays?
DAX1 inh-1: 0.7; hcDAF-12 act: 3.4; ssDAF-12 act: -0.1; DAX1 inh-2: -0.1; SMARCA2 activ: 3.8; hgDAF-12 ag: 7.0

Results for O=C(C/C=N/OCc1c(Cl)cccc1Cl)c1ccccc1 ?
DAX1 inh-1: 0.7; hcDAF-12 act: 3.7; ssDAF-12 act: 0.9*; DAX1 inh-2: 0.4; SMARCA2 activ: 2.4; hgDAF-12 ag: 5.8

How did Cc1ccc(N=Nc2c(N)nn3c(N)c(C#N)c(C)nc23)cc1 do in these assays?
DAX1 inh-1: 0.7; hcDAF-12 act: -0.2; ssDAF-12 act: -1.0; DAX1 inh-2: 2.1; SMARCA2 activ: -1.4; hgDAF-12 ag: 1.7

How did Oc1ccc(N=Nc2ccccc2)cc1 do in these assays?
DAX1 inh-1: 0.6; hcDAF-12 act: 3.8; ssDAF-12 act: 0.0; DAX1 inh-2: 2.0; SMARCA2 activ: 3.2; hgDAF-12 ag: 9.8

How did Cc1nc(N[C@@H](Cc2c[nH]c3ccccc23)C(=O)O)c2oc3ccccc3c2n1 do in these assays?
DAX1 inh-1: 0.4; hcDAF-12 act: 5.9*; ssDAF-12 act: 0.5; SMARCA2 activ: -0.5; hgDAF-12 ag: 3.7

How did O=C(CSc1nnc(-c2ccncc2)n1Cc1ccco1)Nc1ccccc1F do in these assays?
DAX1 inh-1: -0.6; hcDAF-12 act: -1.9; ssDAF-12 act: -1.7; DAX1 inh-2: 6.2*; SMARCA2 activ: -3.1; hgDAF-12 ag: -2.0

Results for O=C(COc1cccnc1[N+](=O)[O-])c1c[nH]c2ccccc12 ?
DAX1 inh-1: -0.2; hcDAF-12 act: 5.9*; ssDAF-12 act: -0.6; DAX1 inh-2: -0.9; SMARCA2 activ: 0.9; hgDAF-12 ag: 1.9
